Source: PMC7862700, “An all-to-all approach to the identification of sequence-specific readers for epigenetic DNA modifications on cytosine”

Key:
Assay in all cases: DAPPL (digital affinity profiling via proximity ligation, sequencing); 10 mM Tris-HCl pH 7.5, 50 mM NaCl, 1 mM DTT, 4% glycerol, room temperature, 30 min; GST-TFs on glutathione beads, 16-mer random dsDNA library, 0.1% formaldehyde crosslink after washing; high values mean tight binding
FLI1 = biological target: T1, FLI1 (Homo sapiens, UniProt Q01543 1-452); conditions: protein: recombinant; tags: N-terminal GST; dsDNA, one strand shown
T1 sequence: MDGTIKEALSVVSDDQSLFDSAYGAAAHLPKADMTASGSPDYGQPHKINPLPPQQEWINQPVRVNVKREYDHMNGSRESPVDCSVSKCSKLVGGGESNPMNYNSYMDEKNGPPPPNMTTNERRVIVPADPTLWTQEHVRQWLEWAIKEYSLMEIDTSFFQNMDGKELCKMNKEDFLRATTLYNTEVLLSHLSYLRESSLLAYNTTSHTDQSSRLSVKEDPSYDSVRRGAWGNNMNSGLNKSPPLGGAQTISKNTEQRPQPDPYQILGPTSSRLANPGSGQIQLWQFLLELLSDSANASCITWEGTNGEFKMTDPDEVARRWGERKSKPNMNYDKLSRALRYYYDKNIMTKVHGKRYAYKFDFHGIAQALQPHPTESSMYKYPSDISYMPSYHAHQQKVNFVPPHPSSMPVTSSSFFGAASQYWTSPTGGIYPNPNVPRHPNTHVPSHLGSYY
Outline: (§1)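 Human transcription factors carrying a GST fusion were produced in yeast, bound to glutathione beads, tagged with DNA barcodes and pooled together with a tag-only sample. Each pool was held with 200 nmole of a random double-stranded 16-mer DNA library in Tris/NaCl/DTT/glycerol buffer for 30 min at room temperature, then washed, crosslinked in 0.1% formaldehyde, proximity-ligated with BsaI/T4 ligase (1 h, 37 °C), PCR-amplified and sequenced on an Illumina NextSeq500. Binding signal is the read frequency of each hexamer for a given factor divided by its frequency in the tag-only sample.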

SPI1 = SPI1 (Homo sapiens, UniProt P17947 1-270); conditions: protein: recombinant; tags: N-terminal GST; dsDNA, one strand shown
Outline: as §1

FEV = biological target: T2, FEV (Homo sapiens, UniProt Q99581 1-238); conditions: protein: recombinant; tags: N-terminal GST; dsDNA, one strand shown
T2 sequence: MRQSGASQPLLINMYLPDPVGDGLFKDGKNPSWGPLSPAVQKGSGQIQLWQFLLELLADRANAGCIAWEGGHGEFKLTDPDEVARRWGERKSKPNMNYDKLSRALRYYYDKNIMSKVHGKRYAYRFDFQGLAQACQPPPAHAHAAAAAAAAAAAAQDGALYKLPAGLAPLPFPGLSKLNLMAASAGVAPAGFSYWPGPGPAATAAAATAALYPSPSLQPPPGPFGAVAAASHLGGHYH
Outline: as §1

HSF1 = HSF1 (Homo sapiens, UniProt Q00613 1-529); conditions: protein: recombinant; tags: N-terminal GST; chain copies: 3; dsDNA, one strand shown
Outline: as §1

CRX = CRX (Homo sapiens, UniProt O43186 1-299); conditions: protein: recombinant; tags: N-terminal GST; dsDNA, one strand shown
Outline: as §1

ELF5 = biological target: T3, ELF5 (Homo sapiens, UniProt Q9UKW6-2 1-255); conditions: protein: recombinant; tags: N-terminal GST; dsDNA, one strand shown
T3 sequence: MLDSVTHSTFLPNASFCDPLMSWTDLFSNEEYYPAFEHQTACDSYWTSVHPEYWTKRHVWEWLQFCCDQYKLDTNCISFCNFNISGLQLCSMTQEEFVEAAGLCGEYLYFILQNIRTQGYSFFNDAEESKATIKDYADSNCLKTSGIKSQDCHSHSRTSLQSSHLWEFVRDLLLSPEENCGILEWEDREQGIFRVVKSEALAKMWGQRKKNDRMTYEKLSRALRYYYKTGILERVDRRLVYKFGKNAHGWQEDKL
Outline: as §1

ETV2 = biological target: T4, ETV2 (Homo sapiens, UniProt O00321 1-342); conditions: protein: recombinant; tags: N-terminal GST; dsDNA, one strand shown
T4 sequence: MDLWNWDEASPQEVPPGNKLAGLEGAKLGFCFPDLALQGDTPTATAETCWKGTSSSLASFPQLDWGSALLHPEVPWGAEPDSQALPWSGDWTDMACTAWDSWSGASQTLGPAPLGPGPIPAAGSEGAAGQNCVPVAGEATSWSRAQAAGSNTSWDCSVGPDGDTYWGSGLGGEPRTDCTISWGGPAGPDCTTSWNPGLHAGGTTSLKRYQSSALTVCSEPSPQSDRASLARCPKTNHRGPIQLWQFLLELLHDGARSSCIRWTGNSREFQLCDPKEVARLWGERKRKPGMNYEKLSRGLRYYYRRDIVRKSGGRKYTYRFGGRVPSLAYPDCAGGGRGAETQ
Outline: as §1

HSF1, sequence (Q00613 whole entry): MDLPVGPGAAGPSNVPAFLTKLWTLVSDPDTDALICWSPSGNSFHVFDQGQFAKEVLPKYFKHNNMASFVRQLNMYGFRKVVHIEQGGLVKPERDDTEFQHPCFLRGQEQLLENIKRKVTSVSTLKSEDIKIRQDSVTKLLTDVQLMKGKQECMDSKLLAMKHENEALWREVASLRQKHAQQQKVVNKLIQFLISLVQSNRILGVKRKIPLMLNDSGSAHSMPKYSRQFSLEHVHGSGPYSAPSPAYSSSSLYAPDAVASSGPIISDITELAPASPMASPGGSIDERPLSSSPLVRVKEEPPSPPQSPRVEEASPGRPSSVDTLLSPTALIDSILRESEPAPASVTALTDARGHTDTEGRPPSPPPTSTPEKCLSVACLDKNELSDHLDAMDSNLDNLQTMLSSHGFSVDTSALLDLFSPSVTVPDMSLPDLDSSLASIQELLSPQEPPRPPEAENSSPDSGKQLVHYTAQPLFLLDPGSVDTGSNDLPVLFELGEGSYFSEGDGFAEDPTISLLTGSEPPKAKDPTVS
CRX, sequence (O43186 whole entry): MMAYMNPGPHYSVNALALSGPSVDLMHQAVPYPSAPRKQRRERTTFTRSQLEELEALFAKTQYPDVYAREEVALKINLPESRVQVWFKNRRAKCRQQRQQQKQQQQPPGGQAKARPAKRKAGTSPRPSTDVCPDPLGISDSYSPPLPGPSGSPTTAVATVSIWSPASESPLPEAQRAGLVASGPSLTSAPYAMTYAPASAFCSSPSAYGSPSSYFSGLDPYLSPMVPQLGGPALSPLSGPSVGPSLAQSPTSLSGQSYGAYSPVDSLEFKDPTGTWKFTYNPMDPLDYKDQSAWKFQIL

Sequence | binding signal (FLI1) | binding signal (SPI1) | binding signal (FEV) | binding signal (HSF1) | binding signal (CRX) | binding signal (ELF5) | binding signal (ETV2)
GCCCGA | 1.12 fold enrichment (6-mer frequency, TF over GST control) | 1.01 fold enrichment (6-mer frequency, TF over GST control) | 1.07 fold enrichment (6-mer frequency, TF over GST control) | 1.1 fold enrichment (6-mer frequency, TF over GST control) |  |  | 
ACCTAG | 1.01 fold enrichment (6-mer frequency, TF over GST control) | 1.02 fold enrichment (6-mer frequency, TF over GST control) | 1.03 fold enrichment (6-mer frequency, TF over GST control) | 1.21 fold enrichment (6-mer frequency, TF over GST control) |  |  | 
TGAAGA | 1 fold enrichment (6-mer frequency, TF over GST control) |  |  | 1.09 fold enrichment (6-mer frequency, TF over GST control) | 1 fold enrichment (6-mer frequency, TF over GST control) |  | 
AGTCTC | 1.04 fold enrichment (6-mer frequency, TF over GST control) | 1.07 fold enrichment (6-mer frequency, TF over GST control) |  | 1 fold enrichment (6-mer frequency, TF over GST control) |  |  | 
TAAGCA | 1.08 fold enrichment (6-mer frequency, TF over GST control) |  | 1.04 fold enrichment (6-mer frequency, TF over GST control) | 1.29 fold enrichment (6-mer frequency, TF over GST control) | 1.7 fold enrichment (6-mer frequency, TF over GST control) | 1.02 fold enrichment (6-mer frequency, TF over GST control) | 
TTAAGA | 1.05 fold enrichment (6-mer frequency, TF over GST control) | 1.03 fold enrichment (6-mer frequency, TF over GST control) | 1.01 fold enrichment (6-mer frequency, TF over GST control) | 1.95 fold enrichment (6-mer frequency, TF over GST control) | 2.97 fold enrichment (6-mer frequency, TF over GST control) |  | 1.15 fold enrichment (6-mer frequency, TF over GST control)
TAGATA | 1.07 fold enrichment (6-mer frequency, TF over GST control) |  |  | 1.46 fold enrichment (6-mer frequency, TF over GST control) | 1.48 fold enrichment (6-mer frequency, TF over GST control) |  | 1.12 fold enrichment (6-mer frequency, TF over GST control)
CGTTTA | 1.08 fold enrichment (6-mer frequency, TF over GST control) | 1.06 fold enrichment (6-mer frequency, TF over GST control) | 1.09 fold enrichment (6-mer frequency, TF over GST control) | 1.06 fold enrichment (6-mer frequency, TF over GST control) | 1.19 fold enrichment (6-mer frequency, TF over GST control) | 1.07 fold enrichment (6-mer frequency, TF over GST control) | 1.03 fold enrichment (6-mer frequency, TF over GST control)
GTAAGC | 1.02 fold enrichment (6-mer frequency, TF over GST control) |  |  | 1.04 fold enrichment (6-mer frequency, TF over GST control) | 1.51 fold enrichment (6-mer frequency, TF over GST control) |  | 
ATAAGA | 1.02 fold enrichment (6-mer frequency, TF over GST control) | 1.13 fold enrichment (6-mer frequency, TF over GST control) | 1.01 fold enrichment (6-mer frequency, TF over GST control) | 1.54 fold enrichment (6-mer frequency, TF over GST control) | 1.97 fold enrichment (6-mer frequency, TF over GST control) | 1.02 fold enrichment (6-mer frequency, TF over GST control) | 1.03 fold enrichment (6-mer frequency, TF over GST control)
GCTAGT | 1.1 fold enrichment (6-mer frequency, TF over GST control) | 1.13 fold enrichment (6-mer frequency, TF over GST control) | 1.03 fold enrichment (6-mer frequency, TF over GST control) | 1.12 fold enrichment (6-mer frequency, TF over GST control) |  |  | 1.07 fold enrichment (6-mer frequency, TF over GST control)
TAGACT | 1.03 fold enrichment (6-mer frequency, TF over GST control) | 1 fold enrichment (6-mer frequency, TF over GST control) |  | 1.32 fold enrichment (6-mer frequency, TF over GST control) | 1.27 fold enrichment (6-mer frequency, TF over GST control) |  | 
CTTAAG | 1.06 fold enrichment (6-mer frequency, TF over GST control) | 1 fold enrichment (6-mer frequency, TF over GST control) | 1.05 fold enrichment (6-mer frequency, TF over GST control) | 1.7 fold enrichment (6-mer frequency, TF over GST control) | 2.69 fold enrichment (6-mer frequency, TF over GST control) | 1.09 fold enrichment (6-mer frequency, TF over GST control) | 1.13 fold enrichment (6-mer frequency, TF over GST control)
CTAGCC | 1.07 fold enrichment (6-mer frequency, TF over GST control) | 1.1 fold enrichment (6-mer frequency, TF over GST control) |  | 1.05 fold enrichment (6-mer frequency, TF over GST control) |  |  | 1.06 fold enrichment (6-mer frequency, TF over GST control)
TGAATC | 1.03 fold enrichment (6-mer frequency, TF over GST control) | 1.11 fold enrichment (6-mer frequency, TF over GST control) |  | 1.03 fold enrichment (6-mer frequency, TF over GST control) | 1.08 fold enrichment (6-mer frequency, TF over GST control) |  | 
GGATCT | 1.08 fold enrichment (6-mer frequency, TF over GST control) | 1.02 fold enrichment (6-mer frequency, TF over GST control) |  | 1.07 fold enrichment (6-mer frequency, TF over GST control) | 1.15 fold enrichment (6-mer frequency, TF over GST control) | 1.17 fold enrichment (6-mer frequency, TF over GST control) | 
GATCTA | 1.12 fold enrichment (6-mer frequency, TF over GST control) | 1 fold enrichment (6-mer frequency, TF over GST control) |  | 1.41 fold enrichment (6-mer frequency, TF over GST control) | 1.41 fold enrichment (6-mer frequency, TF over GST control) | 1.05 fold enrichment (6-mer frequency, TF over GST control) | 1.11 fold enrichment (6-mer frequency, TF over GST control)
GCTGGT | 1.29 fold enrichment (6-mer frequency, TF over GST control) | 1.19 fold enrichment (6-mer frequency, TF over GST control) | 1.1 fold enrichment (6-mer frequency, TF over GST control) | 1.06 fold enrichment (6-mer frequency, TF over GST control) | 1.05 fold enrichment (6-mer frequency, TF over GST control) | 1.09 fold enrichment (6-mer frequency, TF over GST control) | 1.1 fold enrichment (6-mer frequency, TF over GST control)
CGTCTG | 1.13 fold enrichment (6-mer frequency, TF over GST control) | 1.06 fold enrichment (6-mer frequency, TF over GST control) | 1.03 fold enrichment (6-mer frequency, TF over GST control) | 1.01 fold enrichment (6-mer frequency, TF over GST control) |  |  | 1.23 fold enrichment (6-mer frequency, TF over GST control)
